Test results reported in PubChem BioAssay AID501 (PCMD, 2006).
The whole screen tested about 62,000 compounds, of which about 35 (0.06%) were called active. The full list was thinned out, with actives kept by preference. Values without a mark were called inactive. Cut-off read from the data, not from the text of the source: active = inhibition above about 32% (passing the limit was not always enough); inconclusive = no clear call, values can overlap the other calls.

Molecular target: Cathepsin S (Homo sapiens) (UniProt P25774)
Sequence (P25774 115-331 limits assumed): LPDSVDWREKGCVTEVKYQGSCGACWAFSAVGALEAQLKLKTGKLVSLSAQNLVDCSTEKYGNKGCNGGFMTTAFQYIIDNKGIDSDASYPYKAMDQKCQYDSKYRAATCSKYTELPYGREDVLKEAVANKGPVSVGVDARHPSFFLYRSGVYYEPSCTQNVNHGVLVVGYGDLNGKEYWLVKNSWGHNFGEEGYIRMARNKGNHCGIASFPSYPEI
Assay: inhibitors of human cathepsin S, biochemical, compound mixtures (AID 501);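 note: 0% = enzyme without compound and 100% = blank without enzyme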
Details: recombinant cathepsin S, AMC dipeptide fluorescence, pooled mixtures; stronger effect = higher value;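 tested at 5 µM per compound within 10-compound mixtures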

| Compound | inhibition [%] |
| --- | --- |
| CC1CC(c2ccccc2)n2nc(NC(=O)c3cccs3)nc2N1 (configuration not stated) | 7.8 |
| O=C(c1ccc2c(c1)C(=O)N(c1ccc(Cl)cc1)C2=O)N1CCN(c2ccccn2)CC1 | 2.28 |
| O=C(C1CCN(CC2CCCCC2)CC1)N1CCCC1 | -3 |
| O=C1c2ccccc2C(=O)N1c1ccccc1S(=O)C(F)(F)F (configuration not stated) | 16.1 |
| CCc1ccccc1NC(=O)c1cccs1 | 8.09 |
| CC(C)c1ccc(NS(=O)(=O)c2cn(C)c(=O)n(C)c2=O)cc1 | -0.575 |
| Cc1c2cnn(-c3ccccc3)c(=O)c2c(C)n1CCCC(=O)N1CCN(C)CC1 | -3.9 |
| COc1ccccc1C(=O)N1CCN=C1SCc1cccnc1 | 3.41 |
| NC(=O)Cn1c(=O)oc2ccccc21 | 0.705 |
| C#CCN1CC(C)/C(=N/O)CC1C (configuration not stated) | -8.55 |
| C=CCn1c(SCc2cc(C(=O)OC)c(C)o2)nnc1-c1ccncc1 | -3.76 |
| O=C(O)CSCNC(=O)CC12CC3CC(CC(C3)C1)C2 | 1.12 |
| CC1(C)SC2c3ccccc3C(=O)N2[C@@H]1C(=O)NCc1ccco1 (some centres not stated) | -3.88 |
| CCn1cc(C(=O)N2CCN(Cc3ccc4c(c3)OCO4)CC2)c2cc(OC)c(OC)cc2c1=O | 0.555 |
| CCN(CC)S(=O)(=O)c1ccc2nc(CSc3nnnn3-c3ccc(O)cc3)[nH]c2c1 | -6.33 |
| O=C(NCCCN1CCOCC1)c1cc(-c2ccc(Cl)cc2)on1 | -0.13 |
| C=CCNC(=O)C1CC=CCC1C(=O)O (configuration not stated) | -2.51 |
| O=C(CC(NS(=O)(=O)c1ccc(Cl)cc1)c1ccco1)NC1CCCC1 (configuration not stated) | -2.72 |
| CCc1cc(=O)oc2cc(C)cc(OC(C)C(=O)O)c12 (configuration not stated) | -5.16 |
| Cc1ccc(C(=O)NCC(=O)O)cc1S(=O)(=O)N1CCCCC1 | -10.7 |
| COC(=O)CN(c1nc(C)c(Cl)c(OC)n1)S(=O)(=O)c1ccc(C)cc1 | 3.91 |
| Nc1nnc(C2CCCC2)s1 | 14.3 |
| Cc1cc(=O)n2nc(N3CCCC(C(=O)NCCC4=CCCCC4)C3)sc2n1 (configuration not stated) | 19.8 |
| CC(=O)Nc1cccc(NC(=O)c2c(-c3ccccc3)noc2C)c1 | -5.8 |

| Compound | inhibition [%] |
| --- | --- |
| O=C(C1CCN(c2nnc(-n3cccc3)s2)CC1)N1CCc2ccccc2C1 | 4.27 |
| COc1ccc(-c2ccc(-c3noc(-c4ccncc4)n3)c(OC)n2)cc1 | 6.8 |
| CC1(C)CCCC2=C1CC1C(=O)N(c3ccccc3)C(=O)C1C2 (configuration not stated) | 8.69 |
| COc1ccc(N(CC(=O)NC(C)(C)C)C(=O)c2ccco2)cc1 | 10.2 |
| Cc1nc(NC(=O)CCC(=O)O)sc1C(=O)N(C)C | -4.56 |
| CC1=C(C(=O)OCc2ccccc2)C(c2ccco2)n2ncnc2N1 (configuration not stated) | 6.81 |
| Cc1ccc(NC(=O)CS(=O)CC(=O)N(c2ccccc2)C(C)C(=O)NC2CCCC2)cc1 (configuration not stated) | -27.8 |
| COc1ccc(C(=O)Nc2ccc3c(c2)OCO3)cc1OC | -4.12 |
| COCCCn1c(CCC(=O)O)ccc1-c1ccc(F)cc1 | -19.4 |
| COc1ccc(Br)cc1S(=O)(=O)N1CCN=C1C | -2.2 |
| CCOc1ccc2[nH]c(=O)c(CN(Cc3nnnn3Cc3ccccc3)CC3CCCO3)cc2c1 (configuration not stated) | 6.16 |
| CC(C)n1c(SCC(=O)Nc2ccccc2N2CCCCC2)nc2c1c(=O)n(C)c(=O)n2C | -0.72 |
| CCn1c(SCC(=O)Nc2cc(C)ccc2C)nnc1-c1cnccn1 | -6.74 |
| COc1ccc(-c2cc3n(n2)CCc2nc4ccccc4n2-3)cc1 | -5.35 |
| COC(=O)c1[nH]c2ccccc2c1NC(=O)CN1CCCc2ccccc21 | 15.9 |
| CCC(C)Sc1nnc(-c2c[nH]c3ccccc23)n1CCOC (configuration not stated) | -1.22 |
| CC1CCCC(NC(=O)CN2CCN(Cc3ccc(Cl)cc3)C2=O)C1C (configuration not stated) | -3.54 |
| Cc1ccsc1CNn1cnnc1SCc1ccccc1F | -4.25 |
| CC(=O)Nc1nc(C)c(Cc2ccccc2)c(=O)[nH]1 | -3.33 |
| COc1cccc(-c2nc3n(n2)C(c2ccccc2Cl)C(C(N)=O)=C(C)N3)c1 (configuration not stated) | -4.19 |
| O=C(CCCn1c(=O)[nH]c2cc(Cl)ccc2c1=O)NCCN1CCN(c2ccccc2)CC1 | 13.6 |
| Cc1ccc(S(=O)(=O)N2CCCC2C(=O)NCc2ccco2)cc1 (configuration not stated) | 12.5 |
| CCOC(=O)N1CCC(NC(=O)CCc2cn(C)c3ccccc23)CC1 | -4.61 |
